In PMC5540273 (PLoS ONE, 2017):

How the values were obtained:
Details in all cases: concentration: 1 μM, replicates: in singlicate; n = 1
BRSK1 = tested on: BRSK1
BRSK2 = tested on: BRSK2
BTK = tested on: BTK
BUB1 = tested on: BUB1
CAMK1B = tested on: CAMK1B
CAMK1D = tested on: CAMK1D
CAMK1G = tested on: CAMK1G
CAMK1 = tested on: CAMK1
CAMK2A = tested on: CAMK2A
CAMK2B = tested on: CAMK2B
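Note: KINOMEscan kinase panel screen.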

| Structure (SMILES) | %Inh (BRSK1) | %Inh (BRSK2) | %Inh (BTK) | %Inh (BUB1) | %Inh (CAMK1B) | %Inh (CAMK1D) | %Inh (CAMK1G) | %Inh (CAMK1) | %Inh (CAMK2A) | %Inh (CAMK2B) |
| --- | --- | --- | --- | --- | --- | --- | --- | --- | --- | --- |
| O=c1cc(N2CCOCC2)nc2n(Cc3cccc(Cl)c3)ccn12 [GSK2296823] | 25% | 0% | 0% | 18% | 22% | 22% | 0% | 0% | 0% | 0% |
| CC(=O)Nc1n[nH]c2ncc(-c3ccccc3)cc12 [SB-548492] | 21% | 0% | 0% | 0% | 0% | 18% | 0% | 35% | 4% | 0% |
| O=C(Nc1ccccc1F)NC1CCN(c2ccnc(Nc3ccc(F)cc3)n2)C1 (stereo not shown) [GSK1379722] | 17% | 0% | 12% | 44% | 0% | 0% | 0% | 0% | 0% | 0% |
| COc1ccc(NC(=O)c2ccc(-c3cc(-c4nnc(C)o4)ccc3C)cc2)cc1 [GW595885] | 0% | 0% | 0% | 40% | 4% | 8% | 0% | 4% | 0% | 0% |
| Clc1ccc(-c2cc(-c3c[nH]nc3-c3ccccn3)ccn2)cc1 [GW681251] | 0% | 0% | 0% | 31% | 0% | 2% | 0% | 0% | 0% | 0% |
| Cn1cc(-c2ccc3c(c2)CCN3C(=O)Cc2cccc(C(F)(F)F)c2)c2c(N)ncnc21 [GSK2606414] | 12% | 0% | 0% | 6% | 11% | 10% | 0% | 4% | 0% | 0% |
| CCC(CC)(CC)n1cnc2c(N)ncnc21 [SKF-97620] | 0% | 15% | 0% | 48% | 18% | 4% | 6% | 3% | 0% | 0% |
| C[C@@H]1CCN(C(=O)CO)C[C@@H]1N(C)c1ncnc2[nH]ccc12 | 13% | 0% | 0% | 0% | 29% | 0% | 0% | 0% | 0% | 0% |
| Cl.Cn1ccc(-c2cccc(Nc3ccnc4cc(-c5nccs5)ccc34)c2)n1 [GW525701] | 0% | 38% | 0% | 62% | 3% | 3% | 38% | 0% | 0% | 0% |
| CSc1nn2c(=O)cc(N3CCOCC3)nc2n1Cc1cccc(Cl)c1Cl [GSK2347225] | 0% | 0% | 0% | 0% | 0% | 8% | 17% | 0% | 0% | 0% |
| OCCOCCn1ccc2ncnc(Nc3ccc(Oc4cccc(Cl)c4)c(Cl)c3)c21 | 0% | 33% | 0% | 0% | 0% | 0% | 0% | 0% | 0% | 0% |
| CCCc1ccc(S(=O)(=O)NC2CCN(c3ccnc(Nc4ccc(OC)cc4)n3)C2)cc1 (stereo not shown) [GSK1379737] | 0% | 0% | 0% | 47% | 0% | 11% | 0% | 5% | 0% | 0% |
| Clc1cccc(-c2nc(Nc3ccncc3)c3ccccc3n2)c1 [GW873004] | 1% | 23% | 0% | 31% | 0% | 0% | 0% | 0% | 1% | 4% |
| N#Cc1ccc(Oc2ccc(Nc3ncnc4cc[nH]c34)cc2Cl)cc1 | 3% | 0% | 0% | 12% | 0% | 33% | 17% | 24% | 21% | 22% |
| Fc1cccc(COc2ccc(Nc3ncnc4nn5ccccc5c34)cc2Cl)c1 [GW689066] | 0% | 0% | 15% | 49% | 15% | 21% | 0% | 19% | 0% | 0% |
| COc1ccc(-c2oc3ncnc(N)c3c2-c2ccc(OC)cc2)cc1 [SB-589132] | 12% | 0% | 54% | 64% | 13% | 7% | 0% | 19% | 0% | 0% |
| Cc1ccc(C)c(NC(=O)NCCNc2ccnc(Nc3ccc(F)cc3)n2)c1 [GSK1379878] | 0% | 0% | 0% | 14% | 28% | 2% | 62% | 5% | 0% | 0% |

| Structure (SMILES) | %Inh (BRSK1) | %Inh (BRSK2) | %Inh (BTK) | %Inh (BUB1) | %Inh (CAMK1B) | %Inh (CAMK1D) | %Inh (CAMK1G) | %Inh (CAMK1) | %Inh (CAMK2A) | %Inh (CAMK2B) |
| --- | --- | --- | --- | --- | --- | --- | --- | --- | --- | --- |
| CCc1nc(-c2cccc(N(C)S(=O)(=O)c3ccccc3)c2)c(-c2ccnc(Nc3ccc(N4CCN(C(C)=O)CC4)nc3)n2)s1 [GSK1645895] | 0% | 0% | 0% | 0% | 27% | 29% | 16% | 45% | 0% | 0% |
| Nc1nc(-c2ccc3c(N)n[nH]c3c2)cc(N2CCCCC2)n1 [GSK2228768] | 5% | 0% | 0% | 21% | 8% | 5% | 0% | 13% | 0% | 0% |
| CN1CCC(n2cnc(-c3ccc(F)cc3)c2-c2ccnc(NC3CCNCC3)n2)CC1 [SB-229482] | 0% | 0% | 10% | 17% | 28% | 0% | 2% | 0% | 0% | 0% |
| FC(F)(F)c1ccc(-c2nn3ncccc3c2-c2ccnc(Nc3cccc(C(F)(F)F)c3)n2)cc1 [GW828205] | 0% | 0% | 49% | 0% | 0% | 18% | 0% | 11% | 0% | 0% |
| CNc1nccc(-c2c(-c3ccc(F)cc3)ncn2C2CCN(C)CC2)n1 [SB-222903] | 0% | 0% | 0% | 75% | 0% | 0% | 0% | 0% | 0% | 0% |
| Cl.c1ccc(Cn2ncc3cc(Nc4ncnc5ccccc45)ccc32)cc1 [GW273749] | 0% | 0% | 0% | 0% | 13% | 17% | 23% | 28% | 2% | 0% |
| Cc1cc(N2CCC(NS(=O)(=O)c3ccc(F)cc3)CC2)nc(Nc2cccc(C#N)c2)n1.O=C(O)C(F)(F)F [GSK1653537] | 7% | 0% | 0% | 0% | 0% | 8% | 0% | 16% | 0% | 0% |
| Oc1ccc2ncnc(Nc3ccc(OCc4ccccc4)cc3)c2c1 [GI262866] | 2% | 0% | 4% | 18% | 1% | 4% | 0% | 17% | 0% | 0% |
| c1ccc(-c2ccc3c(-c4ccnc(Nc5ccc6c(c5)OCCO6)n4)cnn3n2)cc1 [GW818941] | 0% | 0% | 14% | 28% | 12% | 8% | 0% | 29% | 0% | 5% |
| Cl.Fc1ccccc1COc1ccc(Nc2ncnc3ccc(-c4nnc(C(F)(F)F)o4)cc23)cc1Cl [GW424170] | 0% | 0% | 0% | 0% | 0% | 8% | 0% | 13% | 0% | 0% |
| CSc1ccc(NC2=C(c3ccccc3Cl)C(=O)NC2=O)cc1 [SB-342411] | 0% | 12% | 0% | 0% | 0% | 22% | 19% | 3% | 18% | 13% |
| COC(=O)c1cccc(NC(=O)NCCNc2ccnc(Nc3ccc(F)cc3)n2)c1 [GSK1379883] | 0% | 0% | 0% | 10% | 2% | 21% | 0% | 27% | 0% | 0% |
| Fc1cccc(COc2ccc(Nc3ncnc4cc[nH]c34)cc2Cl)c1 | 2% | 0% | 0% | 1% | 7% | 0% | 10% | 29% | 27% | 28% |
| COc1cc2c(Nc3cccc(NC(=O)c4ccccc4)c3)ncnc2cc1OCCCN1CCOCC1 [GSK223810] | 0% | 10% | 0% | 31% | 37% | 18% | 0% | 32% | 0% | 0% |
| Cn1ccc2ncnc(Oc3ccc(NC(=O)Nc4cccnc4)c(Cl)c3)c21 | 6% | 0% | 0% | 5% | 0% | 0% | 27% | 21% | 0% | 18% |
| Cn1ccc2ncnc(Nc3ccc(Oc4cccc(Cl)c4)c(Cl)c3)c21 | 13% | 0% | 0% | 12% | 0% | 11% | 5% | 22% | 9% | 0% |
| NC(=O)c1sc(-n2cnc3ccccc32)cc1OCc1ccccc1F [GSK1024306] | 5% | 0% | 0% | 20% | 31% | 0% | 0% | 0% | 0% | 0% |
